Measurements: PubChem BioAssay AID1209 (Sanford-Burnham Center for Chemical Genomics, 2008)
In all, about 190,000 compounds went through this assay and about 810 (0.43%) were called active. Rule as the data show it: active = inhibition above about 50%; inactive = the rest. The list comes from a sample in which actives are over-represented; it also holds similar structures and randomly drawn compounds.

target: Mannose-6-phosphate isomerase (Homo sapiens) (UniProt P34949); test: MPI enzyme activity inhibition – biochemical, fluorescence intensity, coupled assay, primary screen (AID 1209); conditions: purified PMI enzyme, at 20 µM, hits give high values;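 also: plate controls were DMSO vehicle for no effect and wells lacking substrate for full effect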
Sequence (P34949 whole entry, looked up): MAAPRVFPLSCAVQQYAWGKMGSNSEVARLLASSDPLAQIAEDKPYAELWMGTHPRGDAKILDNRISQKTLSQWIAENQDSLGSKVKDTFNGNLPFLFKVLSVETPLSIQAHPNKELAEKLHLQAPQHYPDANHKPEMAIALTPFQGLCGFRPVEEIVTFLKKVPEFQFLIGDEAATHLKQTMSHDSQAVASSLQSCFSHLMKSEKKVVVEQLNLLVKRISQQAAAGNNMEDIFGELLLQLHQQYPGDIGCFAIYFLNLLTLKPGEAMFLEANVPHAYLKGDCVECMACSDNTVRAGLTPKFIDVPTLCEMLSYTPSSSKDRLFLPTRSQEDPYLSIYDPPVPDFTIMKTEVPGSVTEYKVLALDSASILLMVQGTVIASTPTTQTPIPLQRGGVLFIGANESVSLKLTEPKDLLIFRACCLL

inhibition, active:
Oc1ccc(-c2cn3c(n2)SCC3)cc1O 59.5%, Cc1cc(C)nc(N2CCCC(C(=O)Nc3nc4ccc(S(C)(=O)=O)cc4s3)C2)n1 (stereo not drawn) 51.4%, FC(F)Oc1ccc(NC(=S)Nn2cnnc2)cc1 55.2%, CCOC(=O)c1sc(/N=C/c2c(O)ccc3ccccc23)cc1C 58.3%, O=C(Nc1ccc(N2CCOCC2)c2nonc12)C1CCCC1 53.4%, CCS(=O)(=O)Nc1ccc2[nH]c(=O)[nH]c2c1 52.1%, CCOc1c(O)ccc(/C=C2\SC(=S)NC2=O)c1[N+](=O)[O-] 55.7%, O=C(c1ccccc1)c1c(O)nc(-c2ccccc2)n(-c2ccccc2)c1=O 108%, COc1cc(CNc2ccc(N3CCCC3)cc2)cc(Cl)c1OC 76.9%, O=[N+]([O-])c1cc2c(cc1C=Nc1ccccc1)OCO2 55.1%, CC(C)CN=Cc1c(O)c([N+](=O)[O-])cc2oc3c(c12)CCCC3 53.1%, CCOC(=O)c1c(C)oc2c1c(C=NC1CCS(=O)(=O)C1)c(O)c1ccccc12 (stereo not drawn) 76.1%, COc1ccc(CNc2cc(NCCCO)c([N+](=O)[O-])c3nonc23)cc1 52.3%

inhibition, inactive:
C/C(=N\O)C(=O)NCCN1CCCCC1 1.5%, CCOc1ccc(NC(=O)N2CCC(c3nc4ccccc4[nH]3)CC2)cc1 -14.1%, CC(OC(=O)c1ccc2ncsc2c1)C(=O)NCc1ccccc1 (stereo not drawn) 15.5%, O=C(NNC(=O)c1cc(OCC(F)(F)F)ccc1OCC(F)(F)F)c1ccc(Cl)c(Cl)c1 16.5%, CC(C)Nc1nc(NC(C)C)nc(N(C)C#N)n1 3.3%, COc1cc(C2C3=C(CC(C)(C)CC3=O)OC3=C2C(=O)CC(C)(C)C3)cc([N+](=O)[O-])c1O 0.1%, FC(F)Oc1ccc(NC(=S)NN2CCOCC2)cc1 -3.1%, Nn1cnnc1N/N=C/c1ccc(Cl)c([N+](=O)[O-])c1 13.3%, O=C(CSc1nnc(-c2ccc(OC(F)F)cc2)o1)N1CCOCC1 -4.5%, CCS(=O)(=O)CCSc1nc2c(cc1C#N)CCCC2 5.3%, CCOC(=O)Cn1nc(C)n(-c2ccc(C(C)(C)C)cc2)c1=O 12.5%, CN1C(=O)SC(Nc2ccc(F)cc2)C1=O (stereo not drawn) 3.1%, COc1ccc(N=C2SC(C(=O)N3CCN(c4ccccc4)CC3)CC(=O)N2C)cc1 (stereo not drawn) 5%, C/C(=N\NC(=O)Cc1ccccc1)c1cccs1 9.1%, O=C(NCCc1c[nH]c2ccccc12)C(=O)NCC1OCCN1S(=O)(=O)c1ccc(Cl)cc1 (stereo not drawn) 10%, COc1ccc(CCNC(=O)c2nnn(-c3cccc(C)c3)c2N)cc1OC 4.4%, Nc1ccc(N(CCO)CCO)cc1 4.7%, Cc1[nH]n(-c2cccc3ccccc23)c(=O)c1C=Nc1ccc2[nH]c(=O)[nH]c2c1 14.6%, CNC(=O)/C(C#N)=C/c1ccc(-c2ccc(OC)cc2[N+](=O)[O-])o1 28.2%, CC(C(=O)Nc1ccccc1C(=O)O)n1c(C(F)(F)F)nc2ccccc21 (stereo not drawn) 1.2%, O=C(NC1CCCCCC1)C(=S)N1CCCC1 4.7%, CC(=O)CC(C)=NCCN=C(C)CC(C)=O -3.7%, Oc1ccc2ccccc2c1/C=N/c1nccs1 39.6%, Cc1ccc(-n2nnnc2SCC(=O)N2CCc3ccccc3C2)cc1 -23.5%, CC(=O)c1cc2cc(O)ccc2o1 3.2%, O=C(/C=C/c1ccc(Br)cc1)c1ccc(NC2=NCCCS2)cc1 1.6%, Cc1cccc(N2C(=O)CC(SC(=Nc3ccccc3)Nc3ccccc3)C2=O)c1 (stereo not drawn) 15.7%, O=C(OC(C(=O)NCc1ccco1)C(OC(=O)c1ccccc1)C(=O)NCc1ccco1)c1ccccc1 (stereo not drawn) -6.4%, O=C(COC(=O)c1cccc(Cl)c1)NCCN1C(=O)CSC1=O -6%, CCN(CC)C(=O)c1ccc(/C=C/c2c[nH]c3ccccc23)[n+](C)c1 8.9%, Cc1ccc(C(=O)OCC(=O)Nc2sc3c(c2C#N)CCCC3)cc1NC(=O)c1ccco1 1.3%, O=C(/C=C/c1ccc(N2CCCCC2)c([N+](=O)[O-])c1)c1ccc(S(=O)(=O)N2CCCC2)cc1 0%, CCN(C(=O)COC(=O)c1cc(-c2ccccc2)nc2c1c(C)nn2-c1ccccc1)C1CCS(=O)(=O)C1 (stereo not drawn) 14.7%, Cc1ccc(-c2nn(CC(=O)NCc3ccccn3)c(=O)c3ccccc23)cc1S(=O)(=O)N(C)C -28.3%, CCOC(=O)N1CCC(Nc2c(N3CCN(c4cccc(C(F)(F)F)c4)CC3)c(=O)c2=O)CC1 -9.4%, COc1ccc(-c2nc(-c3ccccc3)c(-c3cc([N+](=O)[O-])ccc3C)[nH]2)cc1O 22.5%, CCc1ccccc1N(C(=O)Cn1nnc2ccccc21)C(C(=O)NCCOC)c1ccco1 (stereo not drawn) 3.9%, Cc1ccc(Oc2ccc(NC(=O)c3ccco3)cc2)cc1 6.1%, COc1ccccc1N1C(=O)CC(Sc2nc(C)cc(C)n2)C1=O (stereo not drawn) 0.4%, O=C(Nc1nc(-c2ccccn2)cs1)C1COc2ccccc2O1 (stereo not drawn) -2.1%, CCc1ccc(NC(=S)Nc2cccc3cnccc23)cc1 40.2%, CCCC(=O)c1cc2c(cc1NC(=O)c1cccs1)OCCO2 6.8%, C/C(=N\NC(N)=S)C1C2C3CC4C5CC(C42)C1C53 (stereo not drawn) 0.3%, O=C1c2ccccc2C(=O)N1CCSc1ncn[nH]1 -7.4%, CC(=O)Nc1ccc(S(=O)(=O)Nc2ccc(F)c([N+](=O)[O-])c2)cc1 -2.3%, COc1cc(C)nc(N2CCC(C(N)=O)CC2)n1 -2.7%, O=C(CSC1=Nc2ccccc2C2CC=NN12)Nc1ccc(F)cc1Cl (stereo not drawn) 12.3%, Cc1nn(Cc2ccc(Cl)cc2)c(C)c1NC(=O)c1noc2c1CCCCC2 15.5%, CC1(C)CC2(CC(c3ccccc3)c3ccc(O)cc3O2)NC(=S)N1 (stereo not drawn) -4.8%, O=C(O)c1ccc(/C=C/c2nc3sc4c(c3c(=O)[nH]2)CCC4)cc1 -3.7%
